We go through 24 compounds from PubChem BioAssay (Tox21).

A short description of assay [1]: qHTS assay to identify small molecule agonists of the hypoxia (HIF-1) signaling pathway - cell viability counter screen (AID 1224844; calls by dose curve; note: nearly all actives have a fitted effect of over 50% in size). An outline of the steps: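 Luminescent ATP content (CellTiter-Glo, 30 min, room temperature) served as the viability measure in HRE-bla ME-180 cells exposed to compounds for 17 hrs in low-serum medium (0.5% dialyzed FBS).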
Assay [2] is described as follows: qHTS assay to identify small molecule agonists of the hypoxia (HIF-1) signaling pathway (AID 1224846; active = well fitted activation curve with a large enough effect in the signal ratio in the repeat runs, not every such curve was filed as active; the % refers to the signal ratio). An outline of the steps: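 Measured by blue/green FRET after loading CCF4-AM: beta-lactamase expressed from a hypoxia response element in ME-180 cells. Test agents were delivered in DMSO and left 17 hrs; cells had been plated 5 hrs earlier in low-serum (0.5% dialyzed FBS) medium.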

A short description of assay [3]: qHTS assay to identify small molecule agonists of H2AX - cell viability counter screen (AID 1224847; calls by dose curve; note: nearly all actives have a fitted effect of over 30% in size; note: potency is the fitted concentration of half-maximal effect). The method, boiled down: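 Counter-screen for viability: CellTiter-Glo ATP luminescence read after 3 h compound treatment (15-point titration, 0.76% DMSO final) of CHO-K1 cells at 37C, with 30 min room-temperature reagent incubation.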
On the technique in general: qHTS replaces the single test concentration by a dilution series.

Assay [4] is described as follows: qHTS assay to identify small molecule agonists of the estrogen related receptor (ERR) signaling pathway from Tox21 library (AID 1224849; calls by dose curve; note: nearly all actives have a fitted effect of over 15% in size). The following applies: ERR reporter cell line, ONE-Glo luciferase, 18 h. An outline of the steps:
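We plated ERR reporter cells, waited 6 h, added compounds in DMSO by pin tool and incubated them 18 h at 37 C. ONE-Glo was then added and luminescence read after 30 min.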

Assay [5] in a line: qHTS RealTime-Glo MT Cell Viability Assay in HepG2 cells - 24 hour (AID 1224867). Note: nearly all actives have a fitted effect of over 50% in size. The method, boiled down:
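HepG2 cells were seeded at 600 cells/well together with NanoLuc luciferase and a cell-permeant prosubstrate, preincubated 5 h at 37 C/5% CO2, then pin-dosed with compounds in DMSO. Nonlytic luminescence from viable cells was read at each time point.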

Assay [6] is described as follows: qHTS RealTime-Glo MT Cell Viability Assay in HEK293 cells - 32 hour (AID 1224868). Note: nearly all actives have a fitted effect of over 50% in size. Note: potency is the fitted concentration of half-maximal effect. The method, boiled down:
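HEK293 cells were seeded at 600 cells/well together with NanoLuc luciferase and cell-permeant prosubstrate, preincubated 5 h at 37 C/5% CO2, then given compound in DMSO by pintool. Luminescence from viable-cell prosubstrate reduction was read repeatedly over 40 h.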

Assay [7] is described as follows: A CellTox Green Cytotoxicity Assay to monitor cytotoxicity in HEK293 cells - 0 hour (AID 1224869). Note: nearly all actives have a fitted effect of over 50% in size. The method, boiled down: (§1)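 Each value comes from one timepoint of a single continuous run in which HEK293 cells with CellTox Green were exposed to compound for up to 40 h at 37 C, dye fluorescence rising with cell death.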
The nature of assay [8]: qHTS RealTime-Glo MT Cell Viability Assay in HepG2 cells - 40 hour (AID 1224870). Note: nearly all actives have a fitted effect of over 50% in size. The method, boiled down: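 HepG2 cells (600/well) mixed with RealTime-Glo MT reagent, settled 5 h at 37 C/5% CO2 before compound addition. Nonlytic NanoLuc luminescence from viable-cell prosubstrate reduction read repeatedly during 40 h treatment at 37 C.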
Assay [9] can be described thus: A CellTox Green Cytotoxicity Assay to monitor cytotoxicity in HEK293 cells - 40 hour (AID 1224871). Note: nearly all actives have a fitted effect of over 45% in size. Note: potency is the fitted concentration of half-maximal effect. The method, boiled down: as §1
Assay [10] is described as follows: qHTS assay to identify small molecule agonists of H2AX (AID 1224845; active = well fitted activation curve with a large enough effect in the signal ratio in the repeat runs, not every such curve was filed as active; the % refers to the signal ratio). The method, boiled down:
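Wild-type CHO-K1 cells, plated overnight, exposed 3hr at 37C to 15 concentrations (0.76% DMSO final). Lysed, then HTRF anti-pH2AX (S139) cryptate and anti-H2AX-d2 antibodies, 24 hr room temperature; 665/620 nm emission read.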

Where “and” joins values, the source holds several entries; their conditions need not be identical. Equal entries are not always repeated. Results filed as inconclusive are left out. Some structures have more than one record in an assay (separate samples or runs), and their calls can disagree. Calls of active or inactive are those of the source. Unless noted, calls come from the whole dose curve; as a rule, active = well fitted curve in the direction sought with a large enough effect in the repeat runs; inconclusive = weak or mixed curves; inactive = no such curve, though single readings can be large; an effect the other way counts as inactive or inconclusive.
% is set by controls: 0 for no effect and ±100 for the full control effect.

For the compound `CCSC(=O)N1CCCCCC1`, the Potency result in assay [1], in [3], in assay [6], in [7] and in assay [9] was “inactive” throughout. The result in assay [2], in assay [5] and in assay [8] was inactive. The activity change, positive = activation in [4] (at 92.4 µM (top of the series)) is -10.2% (inactive) and -0.0309% (inactive).
For `C=CC(=O)OCC(CC)CCCC` (stereo not drawn), the Potency entry in assay [1], in assay [3], in assay [6], in [7] and in assay [9] was “inactive” each time. Besides, the outcome in assay [2], in assay [5] and in assay [8] was inactive. Further, the activity change, positive = activation in [4] (at 92.4 µM (top of the series)) was 0.98% (inactive) and -12% (inactive).
On to `CSc1nnc(C(C)(C)C)c(=O)n1N`, for which the Potency entry in [1], in assay [10], in assay [3], in [6], in [7] and in assay [9] was “inactive” each time. The call in assay [2], in assay [5] and in assay [8] was inactive.
As to `CCOP(=S)(OCC)Oc1cc(C)nc(C(C)C)n1`, the Potency entry in assay [1], in assay [10], in assay [3], in assay [6], in assay [7] and in assay [9] was “inactive” throughout. The result in assay [2], in assay [5] and in [8] was inactive.
`O=C(O)c1cc(Oc2ccc(C(F)(F)F)cc2Cl)ccc1[N+](=O)[O-]`: the Potency result in assay [1], in assay [3], in [6], in [7] and in assay [9] was “inactive” in each case. For the same compound, the call in assay [2], in [5] and in assay [8] was inactive. Further, the activity change, positive = activation in [4] (at 42.5 µM (top of the series)) was 9.01% (inactive); in assay [4] (at 92.4 µM (top of the series)), -1% (inactive) and -14.6% (inactive) and -4.43% (inactive).
With `C=C(C)C(=O)OCC(CC)CCCC` (stereo not drawn), the Potency result in [1], in assay [3], in assay [6], in assay [7] and in assay [9] was “inactive” throughout. Also, the compound was called inactive in [2], in assay [5] and in [8]. Moreover, the activity change, positive = activation in assay [4] (at 92.4 µM (top of the series)) is -78.2% (inactive) and 4.6% (inactive).
In the case of `Cc1ccc(O)c(C)c1`, the Potency entry in assay [1], in [3], in assay [6], in assay [7] and in assay [9] was “inactive” throughout. In addition, the outcome in assay [2], in [5] and in [8] was inactive. In addition, the activity change, positive = activation in assay [4] (at 92.4 µM (top of the series)) was -0.712% (inactive) and 11.3% (inactive).
With `Cl[C@H]1OCCO[C@@H]1Cl`, the Potency entry in assay [1], in [3], in assay [6], in assay [7] and in assay [9] was “inactive” each time. Moreover, the outcome in [2], in assay [5] and in [8] was inactive. In addition, the activity change, positive = activation in assay [4] (at 92.4 µM (top of the series)) is -1.08% (inactive) and -4.01% (inactive).
Take `Nc1cccc(Cl)c1`: the Potency result in assay [1], in assay [3], in assay [7] and in assay [9] was “inactive” in each case. Also, the call in assay [2], in assay [5] and in assay [8] was inactive. For the same compound, the activity change, positive = activation in [4] (at 92.4 µM (top of the series)) was 7.3% (inactive) and -16.4% (inactive). Further, the Potency result in assay [6] was “inactive and 21.9 µM (active)”.
For the compound `CC[N+](=O)[O-]`, the Potency result in assay [1], in assay [10], in [3], in assay [6], in assay [7] and in assay [9] was “inactive” in each case. For the same compound, the call in assay [2], in assay [5] and in assay [8] was inactive.
As to `Nc1cc(Cl)cc(Cl)c1`, the Potency entry in assay [1], in [10], in assay [3], in assay [6], in assay [7] and in assay [9] was “inactive” each time. In addition, the call in [2], in assay [5] and in [8] was inactive.
Turning to `N#Cc1ccccn1`, the Potency result in [1], in [10], in [3], in [6], in [7] and in assay [9] was “inactive” throughout. The result in assay [2], in assay [5] and in assay [8] was inactive.
Take `COC(C)(C)CCCC(C)C/C=C/C(C)=C/C(=O)OC(C)C` (stereo not drawn): the Potency result in assay [1], in assay [3], in assay [6], in assay [7] and in assay [9] was “inactive” each time. Further, the call in [2], in [5] and in assay [8] was inactive. In addition, the activity change, positive = activation was 0.0177% (inactive) in [4] (at 42.5 µM (top of the series)) and -14.1% (inactive) in assay [4] (at 92.4 µM (top of the series)).
With `C[C@]12CC[C@H](O)CC1=CC[C@@H]1[C@@H]2CC[C@]2(C)C(=O)CC[C@@H]12`, the Potency result in assay [1], in assay [10], in assay [6] and in assay [7] was “inactive” each time. The Potency in [3] was 89.8 µM (active) and inactive; in [9] it was “inactive and 43.6 µM (active)”. The compound was called inactive in assay [5] and in assay [8].
For the compound `Sc1ccccc1`, the Potency result in [1], in assay [10], in assay [3], in assay [6], in assay [7] and in [9] was “inactive” each time. Moreover, the result in [2], in assay [5] and in [8] was inactive.
With `O=C(O)C1C(C(=O)O)C2(Cl)C(Cl)=C(Cl)C1(Cl)C2(Cl)Cl` (stereo not drawn), the Potency entry in assay [1], in [10], in [3], in [6], in [7] and in assay [9] was “inactive” each time. The call in assay [5] and in assay [8] was inactive.
For `CCCCCCCCCCCCCCCCCC(=O)O`, the Potency result in assay [1], in [10], in assay [3], in assay [6], in assay [7] and in [9] was “inactive” throughout. For the same compound, the compound was called inactive in assay [2], in [5] and in assay [8].
Consider `CN1C(=O)CCS(=O)(=O)C1c1ccc(Cl)cc1` (stereo not drawn), for which the Potency result in [1], in assay [10], in assay [3], in [6], in assay [7] and in assay [9] was “inactive” in each case. Also, the outcome in assay [5] and in [8] was inactive.
Turning to `COc1cc(-c2ccc(N)c(OC)c2)ccc1N`, the Potency result in [1], in assay [3], in assay [7] and in assay [9] was “inactive” each time. For the same compound, the compound was called inactive in assay [2], in assay [5] and in [8]. Further, in assay [6], the Potency result was “inactive and 37.1 µM (active)”.
On to `CC(=O)/C=C/c1ccccc1`, for which the Potency result in assay [1], in [3], in assay [6], in assay [7] and in [9] was “inactive” in each case. Moreover, the call in assay [2], in assay [5] and in assay [8] was inactive.
On to `CNc1cnn(-c2cccc(C(F)(F)F)c2)c(=O)c1Cl`, for which the Potency entry in assay [1], in assay [3], in [6], in assay [7] and in assay [9] was “inactive” throughout. Besides, the call in assay [2], in [5] and in assay [8] was inactive.
On to `C=CC(=O)OCCCCCC(C)C`, for which the Potency entry in assay [1], in assay [3], in assay [6], in assay [7] and in assay [9] was “inactive” each time. The call in assay [2], in assay [5] and in assay [8] was inactive.
For `Oc1ccc(Cl)cc1`, the Potency entry in assay [1], in assay [3], in [6], in assay [7] and in assay [9] was “inactive” in each case. Also, the compound was classed as inactive in assay [2], in [5] and in [8].
On to `Clc1cnc(Oc2ccc(Oc3ncc(Cl)cc3Cl)cc2)c(Cl)c1`, for which the Potency entry in [1], in assay [3], in assay [6] and in assay [7] was “inactive” each time. Also, the result in assay [5] and in [8] was inactive. Also, the Potency in [9] was 24.5 µM (active).
